The results in this text go back to PubChem BioAssay (NCI).

This is part of a sample that, as a whole, favours compounds with a hit. Of some 79,000 tested, about 15% had one in any assay. Unmarked numbers belong to inactive results. Calls of active or inactive are those of the source. Cut-off read from the data, not from the text of the source: active = growth inhibition above about 70%; inactive = the rest.

This experiment is described as follows: NCI Yeast Anticancer Drug Screen. Data for the mlh1 strain (AID 171).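 Note: 0% = growth of vehicle-treated control cultures of the same strain.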 Conditions: S. cerevisiae mlh1 strain growth inhibition, hits give high values. As for the experimental part:
Growth inhibition of yeast strains with defined genetic alterations is measured as a screen for potential anti-cancer activity. Selected strains with alterations in DNA damage repair or cell cycle control were exposed to compounds and growth inhibition was measured relative to vehicle treated controls. The strain used in this assay is mlh1

As for `Cc1c(C)c(C)c(CSC(=N)N)c(C)c1C`, the growth inhibition by setting is: (at 1.2 µM) -35%; (at 3.7 µM) -43%; (at 11.0 µM) -17%; (at 33.0 µM) 77% (active); (at 100.0 µM) 98% (active).

Take `CCN(CC)Cc1cc(Nc2c3ccccc3nc3c2[nH]c2ccccc23)cc(CN(CC)CC)c1O`: the growth inhibition is 1% (at 1.2 µM); 2% (at 3.7 µM); 1% (at 11.0 µM); 1% (at 33.0 µM); 7% (at 100.0 µM).

Regarding `CCOC(=O)C1=C(C)NC(C)=C(C(=O)OCCNC(=O)c2ccc(N=[N+]=[N-])cc2)C1c1ccccc1C(F)(F)F` (stereo not given), the growth inhibition (at 1.2 µM) was 6%; the growth inhibition (at 3.7 µM) is -5%; the growth inhibition (at 11.0 µM) is -1%; the growth inhibition (at 33.0 µM) was 9%; the growth inhibition (at 100.0 µM) was 28%.

`O=C(O)c1ccccc1/C=N/N=C1c2ccccc2-c2ccccc21`: the growth inhibition by setting is: (at 1.2 µM) 1%; (at 3.7 µM) 2%; (at 11.0 µM) 1%; (at 33.0 µM) -9%; (at 100.0 µM) 8%.

`CCC1(OC(=O)CN2CCN(CCO)CC2)C(=O)OCc2c1cc1n(c2=O)Cc2cc3ccccc3nc2-1` (stereo not given): the growth inhibition (at 1.2 µM) was 1%; the growth inhibition (at 3.7 µM) was -5%; the growth inhibition (at 11.0 µM) was -12%; the growth inhibition (at 33.0 µM) is -20%; the growth inhibition (at 100.0 µM) was -13%.

Turning to `Cc1cccc(/C=N/NC(=S)N2CCCC2)n1`, the growth inhibition is, setting by setting: (at 1.2 µM) -8%; (at 3.7 µM) -8%; (at 11.0 µM) 48%; (at 33.0 µM) 95% (active); (at 100.0 µM) 97% (active).

For `O=C1C=C(N2CCN(c3ccccn3)CC2)C(=O)c2c(O)ccc(O)c21`, the growth inhibition is 7% (at 1.2 µM); 12% (at 3.7 µM); 21% (at 11.0 µM); 42% (at 33.0 µM); 75% (active) (at 100.0 µM).

Regarding `COc1cc([C@@H]2c3cc4c(cc3[C@@H](Nc3ccc(NC(=O)c5cc([N+](=O)[O-])cn5C)cc3)[C@H]3COC(=O)[C@H]23)OCO4)cc(OC)c1O`, the growth inhibition (at 1.2 µM) was -15%; the growth inhibition (at 3.7 µM) is 5%; the growth inhibition (at 11.0 µM) is 22%; the growth inhibition (at 33.0 µM) is 39%; the growth inhibition (at 100.0 µM) was 53%.
